The record followed here is ChEMBL document CHEMBL1961873, “Compounds: GSK PKIS; Assays: Nanosyn kinase panel” (2012).

The structures appear in SMILES notation.

In assay [1] the target is Serine/threonine-protein kinase 26 (Homo sapiens) (UniProt Q9P289). Conditions: at 1 µM.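 Also: mean inhibition of MST4 kinase activity, reported from the GSK PKIS inhibitor-set screening panel.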
Assay [2] deals with Serine/threonine-protein kinase PAK 1 (Homo sapiens) (UniProt Q13153). Conditions: at 0.1 µM.
Assay [3] has the same target. Conditions: at 1 µM.
Assay [4] concerns the target Serine/threonine-protein kinase PAK 2 (Homo sapiens) (UniProt Q13177). Conditions: at 0.1 µM.
Assay [5] has the same target. The settings on record: at 1 µM.
The target of assay [6] is Serine/threonine-protein kinase PAK 3 (Homo sapiens) (UniProt O75914). The settings on record: at 0.1 µM.
Sequence of Serine/threonine-protein kinase PAK 3 (Homo sapiens) (O75914 whole entry, looked up): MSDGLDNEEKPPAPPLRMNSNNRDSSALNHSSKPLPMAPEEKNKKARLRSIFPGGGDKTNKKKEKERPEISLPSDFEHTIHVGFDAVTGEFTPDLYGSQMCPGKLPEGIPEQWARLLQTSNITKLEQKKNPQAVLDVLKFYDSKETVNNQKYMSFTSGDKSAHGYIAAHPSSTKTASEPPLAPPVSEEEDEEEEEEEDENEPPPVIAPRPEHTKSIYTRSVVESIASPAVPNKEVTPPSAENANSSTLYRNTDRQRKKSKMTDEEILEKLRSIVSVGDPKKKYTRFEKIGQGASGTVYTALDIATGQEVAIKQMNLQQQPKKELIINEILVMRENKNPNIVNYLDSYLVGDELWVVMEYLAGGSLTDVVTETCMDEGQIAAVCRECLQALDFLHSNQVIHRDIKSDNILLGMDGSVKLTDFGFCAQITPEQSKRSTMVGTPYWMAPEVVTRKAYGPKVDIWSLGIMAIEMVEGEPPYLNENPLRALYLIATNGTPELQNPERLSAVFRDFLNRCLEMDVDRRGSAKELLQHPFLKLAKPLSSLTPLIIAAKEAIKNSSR
Assay [7] shares this target. The settings on record: at 1 µM.
The target of assay [8] is Serine/threonine-protein kinase PAK 5 (Homo sapiens) (UniProt Q9P286). The settings on record: at 0.1 µM.
Sequence of Serine/threonine-protein kinase PAK 5 (Homo sapiens) (Q9P286 whole entry, looked up): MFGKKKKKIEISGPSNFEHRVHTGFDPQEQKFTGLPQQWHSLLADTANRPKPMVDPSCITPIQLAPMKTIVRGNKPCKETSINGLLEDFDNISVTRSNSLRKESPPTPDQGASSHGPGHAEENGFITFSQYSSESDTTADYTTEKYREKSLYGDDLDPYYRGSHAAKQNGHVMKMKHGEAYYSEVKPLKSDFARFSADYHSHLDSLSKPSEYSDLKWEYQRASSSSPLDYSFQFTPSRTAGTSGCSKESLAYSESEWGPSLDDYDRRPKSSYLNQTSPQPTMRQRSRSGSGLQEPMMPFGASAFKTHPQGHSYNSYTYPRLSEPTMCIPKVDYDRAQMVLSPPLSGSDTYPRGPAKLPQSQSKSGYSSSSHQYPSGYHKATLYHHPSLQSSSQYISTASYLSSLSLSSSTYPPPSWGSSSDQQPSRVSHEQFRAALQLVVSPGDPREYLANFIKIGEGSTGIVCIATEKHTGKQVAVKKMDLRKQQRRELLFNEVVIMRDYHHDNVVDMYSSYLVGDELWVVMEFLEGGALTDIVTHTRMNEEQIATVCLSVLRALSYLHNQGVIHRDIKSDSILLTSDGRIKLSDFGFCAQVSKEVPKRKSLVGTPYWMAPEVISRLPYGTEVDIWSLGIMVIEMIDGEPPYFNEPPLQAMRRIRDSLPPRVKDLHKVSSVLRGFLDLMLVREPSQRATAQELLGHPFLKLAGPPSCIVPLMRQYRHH
For assay [9] the target is unchanged. The settings on record: at 1 µM.
The target in assay [10] is Serine/threonine-protein kinase PAK 6 (Homo sapiens) (UniProt Q9NQU5). Conditions: at 0.1 µM.
Sequence of Serine/threonine-protein kinase PAK 6 (Homo sapiens) (Q9NQU5 whole entry, looked up): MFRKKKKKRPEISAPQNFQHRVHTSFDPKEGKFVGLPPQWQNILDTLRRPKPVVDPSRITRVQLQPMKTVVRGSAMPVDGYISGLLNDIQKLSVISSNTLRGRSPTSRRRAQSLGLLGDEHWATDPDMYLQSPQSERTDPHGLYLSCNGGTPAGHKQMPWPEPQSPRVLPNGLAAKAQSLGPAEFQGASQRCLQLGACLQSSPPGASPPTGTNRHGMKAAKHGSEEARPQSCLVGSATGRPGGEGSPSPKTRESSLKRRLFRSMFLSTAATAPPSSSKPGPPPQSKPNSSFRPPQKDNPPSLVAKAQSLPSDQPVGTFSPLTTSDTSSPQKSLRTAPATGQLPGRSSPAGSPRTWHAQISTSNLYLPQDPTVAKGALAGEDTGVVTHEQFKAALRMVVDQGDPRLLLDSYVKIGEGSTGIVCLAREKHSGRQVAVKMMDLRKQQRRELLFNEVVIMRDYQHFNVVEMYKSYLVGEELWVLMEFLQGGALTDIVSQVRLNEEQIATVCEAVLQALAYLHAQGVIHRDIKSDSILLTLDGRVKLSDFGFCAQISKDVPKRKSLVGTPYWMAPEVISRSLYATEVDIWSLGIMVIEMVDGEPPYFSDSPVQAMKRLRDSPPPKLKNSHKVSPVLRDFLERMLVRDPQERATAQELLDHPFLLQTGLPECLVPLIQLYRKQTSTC
For assay [11] the target is unchanged. Conditions: at 1 µM.
Assay [12] deals with Tyrosine-protein kinase ABL1 (Homo sapiens), P00519 [E255K]. Conditions: at 0.1 µM.
For assay [13] the test system is unchanged. Conditions: at 1 µM.
Assay [14] concerns Tyrosine-protein kinase ABL1 (Homo sapiens), P00519 [H396P]. Conditions: at 0.1 µM.
The test system is the same in assay [15]. Conditions: at 1 µM.
Assay [16] deals with Tyrosine-protein kinase ABL1 (Homo sapiens), P00519 [M351T]. Conditions: at 0.1 µM.
Assay [17] shares this test system. Conditions: at 1 µM.
The subject of assay [18] is Tyrosine-protein kinase ABL1 (Homo sapiens), P00519 [Q252H]. The settings on record: at 0.1 µM.
For assay [19] the test system is unchanged. Conditions: at 1 µM.
The test system of assay [20] is Tyrosine-protein kinase ABL1 (Homo sapiens), P00519 [T315I]. The settings on record: at 0.1 µM.

Sequence of Serine/threonine-protein kinase PAK 2 (Homo sapiens) (Q13177 whole entry): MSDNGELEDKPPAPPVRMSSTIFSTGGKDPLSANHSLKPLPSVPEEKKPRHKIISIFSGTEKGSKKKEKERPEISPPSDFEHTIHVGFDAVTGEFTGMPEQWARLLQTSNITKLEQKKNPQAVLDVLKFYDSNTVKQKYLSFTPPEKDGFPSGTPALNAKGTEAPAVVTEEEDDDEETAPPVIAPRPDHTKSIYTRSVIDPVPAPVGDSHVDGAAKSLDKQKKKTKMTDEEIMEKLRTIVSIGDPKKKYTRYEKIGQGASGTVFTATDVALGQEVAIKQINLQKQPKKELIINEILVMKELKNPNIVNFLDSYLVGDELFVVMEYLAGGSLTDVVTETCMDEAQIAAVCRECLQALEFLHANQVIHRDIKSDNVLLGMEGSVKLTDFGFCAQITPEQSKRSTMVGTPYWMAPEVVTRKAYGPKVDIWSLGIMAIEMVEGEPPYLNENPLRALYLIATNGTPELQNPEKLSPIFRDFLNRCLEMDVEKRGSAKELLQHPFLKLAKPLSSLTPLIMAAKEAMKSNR
Sequence of Serine/threonine-protein kinase PAK 1 (Homo sapiens) (Q13153 whole entry): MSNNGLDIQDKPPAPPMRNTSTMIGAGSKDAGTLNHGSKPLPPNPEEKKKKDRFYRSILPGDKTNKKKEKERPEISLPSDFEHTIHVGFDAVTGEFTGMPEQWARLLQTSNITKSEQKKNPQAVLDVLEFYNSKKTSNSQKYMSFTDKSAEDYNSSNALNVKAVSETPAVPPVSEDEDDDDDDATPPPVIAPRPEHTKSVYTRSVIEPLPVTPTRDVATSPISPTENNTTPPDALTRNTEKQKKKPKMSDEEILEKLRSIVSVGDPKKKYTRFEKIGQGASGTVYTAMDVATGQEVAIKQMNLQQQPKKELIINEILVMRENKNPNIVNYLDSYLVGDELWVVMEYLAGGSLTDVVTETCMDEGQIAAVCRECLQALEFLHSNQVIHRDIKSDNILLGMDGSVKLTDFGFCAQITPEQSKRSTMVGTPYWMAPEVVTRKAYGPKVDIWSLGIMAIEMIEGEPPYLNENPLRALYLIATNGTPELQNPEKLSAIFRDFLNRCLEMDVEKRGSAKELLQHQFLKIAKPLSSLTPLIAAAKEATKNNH
Sequence of Serine/threonine-protein kinase 26 (Homo sapiens) (Q9P289 2-416 limits assumed): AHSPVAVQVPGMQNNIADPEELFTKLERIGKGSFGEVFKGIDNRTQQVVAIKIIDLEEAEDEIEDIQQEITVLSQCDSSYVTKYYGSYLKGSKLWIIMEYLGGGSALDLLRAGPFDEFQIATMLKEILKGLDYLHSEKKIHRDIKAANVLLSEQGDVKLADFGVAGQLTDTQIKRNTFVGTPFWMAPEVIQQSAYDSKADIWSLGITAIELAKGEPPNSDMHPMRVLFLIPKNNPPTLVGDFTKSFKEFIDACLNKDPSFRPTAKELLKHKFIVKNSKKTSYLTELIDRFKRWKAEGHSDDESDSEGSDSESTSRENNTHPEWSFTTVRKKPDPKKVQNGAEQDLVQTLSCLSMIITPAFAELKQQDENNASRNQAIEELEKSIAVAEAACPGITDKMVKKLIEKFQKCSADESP

Turning to `COc1cc(C)c(NC(=O)CN(C)C)cc1Nc1nc(Nc2cccc(F)c2C(N)=O)c2cc[nH]c2n1`, the inhibition in assay [1] is -2.75%; in assay [2], 2.74%; in assay [3] it was 3.36%; in assay [4], 1.54%; in assay [5], 1.5%; in assay [6], 1.84%. The inhibition was 2.37% in assay [7]; -4.59% in assay [8]; -5.11% in assay [9]; 5.11% in assay [10]; -2.96% in assay [11]; 1.11% in [12]. Moreover, the inhibition was 0.03% in assay [13]; 2.73% in [14]; -1.28% in [15]; 1.99% in [16]; -1.18% in [17]; 2.21% in [18]. The inhibition in [19] was -0.29%; in assay [20] it was 1.45%.
For the compound `CCCN1CCC(Oc2cc(Nc3nc(Nc4cccc(F)c4C(N)=O)c4cc[nH]c4n3)c(OC)cc2Cl)CC1`, the inhibition in assay [1] was 2.1%; in assay [2], -3.06%; in assay [3], 1.83%; in [4], -1.01%; in [5], -0.56%; in [6], -0.46%. Also, the inhibition in [7] was -0.24%; in assay [8], 6.57%; in assay [9], 3.44%; in assay [10] it was 2.36%; in assay [11] it was 6.18%; in assay [12], -0.41%. Further, the inhibition was found to be 2.46% in assay [13]; 0.38% in assay [14]; 2.29% in assay [15]; 2.95% in [16]; 2.4% in assay [17]; 0.68% in [18]. Besides, the inhibition in assay [19] was found to be 5.93%; in [20] it was 1.91%.
With `COc1cc2ncn(-c3cc(O[C@@H](C)c4ccccc4Cl)c(C(N)=O)s3)c2cc1OC`, the inhibition in assay [1] was -7.1%; in assay [2], 7.98%; in [3] it was 9.51%; in assay [4] it was 1.89%; in assay [5], 2.93%; in [6] it was 5.16%. Besides, the inhibition in [7] was 5.27%; in assay [8] it was 2.62%; in assay [9], 4.73%; in [10] it was -0.86%; in assay [11], -1.4%; in assay [12], 7.11%. Further, the inhibition in [13] was 21.4%; in assay [14], 9.2%; in [15], 33.8%; in [16], 3.76%; in assay [17], 29.7%; in assay [18] it was 6.57%. Besides, the results for the inhibition in assay [19] and in assay [20] were 28.5% and 3.45%, respectively.
Regarding `CCc1cccc(NC(=O)Nc2ccc(Oc3ccc4nc(NC(=O)OC)[nH]c4c3)cc2)c1`, the inhibition in [1] was determined as 2.74%; in assay [2], 1.22%; in assay [3], 2.79%; in assay [4], 0.53%; in assay [5], 0.26%; in assay [6], 0.88%. For the same compound, the inhibition in assay [7] was 2.93%; in assay [8], 8.59%; in assay [9], -2.14%; in assay [10] it was 15.4%; in assay [11], 1.29%; in assay [12], 6.09%. For the same compound, the inhibition in assay [13] was determined as 14.3%; in [14] it was 34%; in assay [15], 51.8%; in [16] it was 48.6%; in [17], 57.9%; in assay [18] it was 48.4%. For the same compound, the inhibition in assay [19] was 60.8%; in assay [20], 40.6%.
Regarding `Cn1cc(C=C2C(=O)Nc3cccnc32)c2ccccc21`, the inhibition in assay [1] turned out to be 1.1%; in assay [2] it was 5.04%; in [3], 6%; in assay [4], 0.8%; in [5] it was 0.31%; in [6], 2.68%. In addition, the inhibition in assay [7] was 3%; in [8], -6.57%; in assay [9] it was -5.19%; in [10], -3.53%; in assay [11], 0.69%; in assay [12], 5.17%. Besides, the inhibition is 28.1% in [13]; 7.05% in [14]; 37.5% in assay [15]; 3.06% in [16]; 35.9% in assay [17]; 6.07% in assay [18]. The results for the inhibition in assay [19] and in assay [20] were 33.2% and 8.02%, respectively.
For `COc1ccc(-c2nn3ncccc3c2-c2ccnc(Nc3ccc(Cl)c(C(F)(F)F)c3)n2)cc1`, the inhibition in [1] was 0.3%; in [2] it was 2.46%; in [3], 0.59%; in assay [4], -0.08%; in assay [5] it was 0.63%; in assay [6], 2.32%. Further, the inhibition was 2.56% in assay [7]; 1.71% in assay [8]; -1.65% in assay [9]; -0.34% in [10]; -4.72% in assay [11]; 0.96% in assay [12]. In addition, the inhibition was 5.54% in [13]; 0.79% in assay [14]; 8.65% in assay [15]; 2.03% in assay [16]; 26.5% in [17]; 4.06% in assay [18]. Besides, the inhibition turned out to be 18.9% in assay [19] and 1.74% in [20].
As to `CC1=C(C(=O)Nc2ccc3[nH]ncc3c2)C(c2ccc(F)cc2)NC(=O)N1` (stereo not given), the inhibition in assay [1] was -0.49%; in [2] it was 4.25%; in [3] it was 9.83%; in [4], -0.87%; in assay [5] it was -0.03%; in assay [6], 2.64%. The inhibition in assay [7] was 1.55%; in assay [8] it was -0.45%; in assay [9], 5.58%; in [10], 2.39%; in [11], -1.9%; in [12], -0.56%. The inhibition worked out at 4.16% in [13]; 1.62% in assay [14]; 1.78% in assay [15]; 1.52% in [16]; 3.88% in assay [17]; 2.07% in [18]. The figures for the inhibition in [19] and in [20] were 3.37% and 0.1%, respectively.
As for `Nc1nc(-c2ccccn2)c(-c2ccc3ncccc3n2)s1`, the inhibition was -0.98% in assay [1]; 3.7% in assay [2]; 4.24% in [3]; 1.82% in assay [4]; 1.66% in assay [5]; 3.03% in assay [6]. Also, the inhibition was 3.63% in assay [7]; 5.99% in assay [8]; 4.49% in assay [9]; -7.45% in assay [10]; -5.19% in assay [11]; 2.57% in assay [12]. Also, the inhibition in assay [13] was 3.81%; in [14], 3.89%; in [15] it was 4.78%; in assay [16], -0.12%; in assay [17], 3.17%; in [18] it was 2.96%. The inhibition in assay [19] worked out at 3.86%; in assay [20], 1.93%.
As to `CCn1c(-c2nonc2N)nc2cncc(C(=O)N3CCNCC3)c21`, the inhibition in assay [1] worked out at 1.91%; in [2], 9.41%; in [3] it was 15.3%; in assay [4] it was 3.6%; in assay [5], 4.45%; in assay [6], 7.27%. In addition, the inhibition in assay [7] was 9.28%; in [8], 6.95%; in [9], 8.13%; in assay [10], -5.05%; in [11], 0.53%; in [12], -1.75%. Further, the inhibition was 4.64% in [13]; 4.85% in assay [14]; 4.82% in assay [15]; -1.66% in [16]; -0.43% in assay [17]; 3.41% in assay [18]. Besides, the inhibition in [19] turned out to be 4.95%; in assay [20], 1.64%.
For the compound `CCn1c(-c2nonc2N)nc2cnc(Oc3cccc(NC(=O)c4ccc(OCCN5CCOCC5)cc4)c3)cc21`, the inhibition is 2.57% in assay [1]; 3.65% in [2]; 5.84% in assay [3]; -0.41% in assay [4]; 0.34% in assay [5]; -3.22% in assay [6]. The inhibition in [7] was 2.69%; in assay [8], 1.02%; in [9] it was -0.29%; in [10] it was -6.86%; in assay [11], -8.77%; in [12], 3.79%. In addition, the inhibition in [13] came out at 3.89%; in assay [14], 4.58%; in assay [15], 4.2%; in assay [16], 2.23%; in assay [17], 2.73%; in assay [18], 4.73%. Besides, the inhibition in assay [19] was 3.88%; in [20], 4.38%.
With `CC1=C(C(=O)Nc2ccc3[nH]ncc3c2)C(c2ccc(Cl)c(Cl)c2)CC(=O)N1` (stereo not given), the inhibition in assay [1] was -1.05%; in assay [2], 2.74%; in [3], 3.36%; in [4], 0.48%; in assay [5] it was -0.06%; in [6], 0.86%. The inhibition in assay [7] was 0.53%; in assay [8] it was 4.97%; in assay [9], -3.2%; in assay [10], 6.11%; in assay [11], 2.05%; in assay [12], 1.47%. The inhibition was -1.52% in [13]; 1.38% in [14]; 0.16% in assay [15]; 1.24% in assay [16]; 1.38% in assay [17]; 3.45% in [18]. The inhibition in assay [19] turned out to be 3.33%; in [20] it was 1.44%.
Regarding `NS(=O)(=O)c1ccc(N/N=C2\C(=O)Nc3ccc(C(=O)NCCc4c[nH]cn4)cc32)cc1`, the inhibition in [1] turned out to be 6.15%; in assay [2], 3.1%; in assay [3], 7.85%; in assay [4], 1.34%; in [5], 3.15%; in [6], 4.63%. Moreover, the inhibition in [7] was found to be 6.49%; in [8] it was 2.86%; in assay [9], 3.33%; in assay [10], 10.1%; in assay [11] it was 3.67%; in [12], 5.1%. For the same compound, the inhibition in assay [13] is 6.98%; in assay [14], 3.97%; in [15] it was 11.2%; in [16] it was 4.18%; in assay [17], 9.6%; in [18], 5.47%. Also, the results for the inhibition in assay [19] and in assay [20] were 8.73% and 3.68%, respectively.
With `O=C1NC(=O)C(c2ccccc2Cl)=C1Nc1cccc(O)c1`, the inhibition is 2.65% in assay [1]; 3.51% in assay [2]; 3.76% in assay [3]; 1.94% in assay [4]; 1.62% in [5]; 2.51% in assay [6]. In addition, the inhibition is 3.3% in [7]; 11.9% in [8]; -1.3% in [9]; -0.02% in [10]; 11.2% in assay [11]; 1.22% in [12]. Besides, the inhibition in assay [13] was 1.02%; in assay [14], 3.02%; in [15], 1.17%; in [16], -0.23%; in assay [17], 2.78%; in assay [18] it was 2.48%. Further, the inhibition came out at 1.91% in assay [19] and 3.52% in assay [20].
